# Measurements as given in PubChem BioAssay (NCATS).
# Results filed as inconclusive are left out. A call without a number means that no potency is given here. Activity calls are given as the source filed them. The call rests on the fitted dose curve; in most records, active means well fitted inhibition curve with a large enough effect; inconclusive means small, poorly fitted or top-dose-only effect; inactive means flat fitted curve, though single readings scatter.
# Biological target: Calcium and integrin-binding protein 1 (Homo sapiens) (UniProt Q99828)
# Test: Primary qHTS for Identification of Calcium Integrin Binding Protein 1 (CIB1) Competitor (AID 1508620); further: top concentration of the series differs between compounds
# Settings: CIB1-GST / FITC-alphaIIb peptide fluorescence polarization; series mostly up to 114 µM
# Method in brief: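 Fluorescence polarization competition: GST-tagged CIB1 (1 uM final) preincubated with compound 15 min at room temperature, then FITC-labelled alphaIIb peptide (100 nM final) added. After 15 min at room temperature, polarization read at Ex 480/Em 540.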
# Calcium and integrin-binding protein 1 (Homo sapiens), sequence (Q99828 whole entry, looked up): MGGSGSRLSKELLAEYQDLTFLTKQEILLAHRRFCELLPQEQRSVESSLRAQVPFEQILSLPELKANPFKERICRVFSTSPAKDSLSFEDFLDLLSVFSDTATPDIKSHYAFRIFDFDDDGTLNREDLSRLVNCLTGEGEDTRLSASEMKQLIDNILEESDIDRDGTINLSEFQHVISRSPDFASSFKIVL
row,SMILES,Potency
1,O=S(=O)(NC1CCN(S(=O)(=O)c2ccc3c(c2)OCCO3)CC1)c1c(F)cccc1F,inactive
2,O=C(O)c1ccc2c(c1)C(=O)N([C@H](Cc1c3ccccc3cc3ccccc13)C(=O)O)C2=O,inactive
3,O=C1c2ccccc2C(=O)N1c1cc(=O)c2ccccc2[nH]1,inactive
4,Cc1cccc(CNc2ncnc3ccc(-c4ccc5c(c4)OCCO5)cc23)c1,inactive
5,CC(=O)Nc1ccc(-c2c(NC(C)=O)sc3c2CCNC3)cn1,inactive
6,O=C(OCC#CCSc1nnc(-c2cccc3ccccc23)o1)C1CCCC1,inactive
7,CC(C)(C)OC(=O)N1CCN(c2ccc(NCc3cncc(-c4ccc(C#N)cc4)c3)cc2)CC1,inactive
8,O=C(NCc1ccccc1)Nc1nnc(-c2ccncc2)s1,inactive
9,CC(=O)Nc1sc2c(c1-c1cc3ccccc3[nH]1)CCNC2,inactive
10,O=[S+]([O-])(c1ccc2c(c1)OCCO2)N1CCN([S+](=O)([O-])c2c(F)cc(O)cc2F)CC1,inactive
11,COc1cc2nc(Nc3ccccc3)nc(NC3CC3)c2cc1OC,inactive
12,Cc1cc2c(s1)c1cnn(Cc3c(F)ccc(F)c3F)c(=O)c1n2C,inactive
13,COc1cccc(Cn2ncc3c4sc(C)cc4n(C)c3c2=O)c1,inactive
14,Cc1cccc(-n2cnc3cc(C(=O)N4CCC(Cc5ccccc5)CC4)ccc32)c1,inactive
15,Cc1c(P(=O)(c2ccccc2)c2ccccc2)c2ccccc2n1C,inactive
16,C(#Cc1cccs1)c1cccnc1,inactive
17,Cc1nc(NCc2ccc(-c3ccnc(C(F)(F)F)c3)cc2)c2ccccc2n1,inactive
18,Cc1ccc(OCCCn2c(CCNC(=O)C3CCCCC3)nc3ccccc32)cc1,inactive
19,Cc1cc(-c2nnc3n2CCCCC3)c(C)n1-c1ccc([N+](=O)[O-])cc1,inactive
20,Cc1cc(NS(=O)(=O)c2ccc(NS(=O)(=O)Cc3ccc(Cl)c(Cl)c3)cc2)no1,inactive
21,Cc1ccc(CN(C)c2ncnc3ccc(-c4ccc(C#N)n4C)cc23)o1,inactive
22,CCOc1ccc(CCNC(=O)c2cc3sccc3n2Cc2ccccc2)cc1OCC,inactive
23,N#Cc1cccc(-c2noc(-c3ccccc3F)n2)c1,inactive
24,c1cncc(-c2ccc(CNc3nc(N4CCCC4)nc4ccccc34)cc2)c1,inactive
25,COc1cncc(NC(=O)c2cccs2)c1,inactive
26,Cc1ccc(CN(C)c2ncnc3ccc(-c4ccc(C(=O)O)o4)cc23)o1,inactive
27,N#Cc1nc(Nc2cc(F)cc(F)c2)nc(Nc2cc(F)cc(F)c2)n1,inactive
28,Cc1ccc(NC(=O)CN2C(=O)N/C(=C\c3cccn3-c3cccc(-c4nn[nH]n4)c3)C2=O)cc1,inactive
29,CC(=O)NC(c1cccs1)c1cc(F)c2cccnc2c1O (centres undefined),inactive
